Screens from PubChem.
Rows were chosen to be rich in hits. Some 8.8% of all compounds tested hit in one or more screens of this group.
KB-V1 MDR tox: kills drug-selected multidrug resistant KB-V1 cells | KB-V1 MDR cells viability, CellTiter-Glo, 72 h | Potency, µM (series often up to 46.1 µM), most hits filed as cytotoxic | 3.4% of 400,000 active; further: potency means the concentration at half of the fitted maximal effect; nearly all actives have a fitted effect of over 60% in size
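Following 72 h at 37 degrees C with compound, KB-V1 cell viability was read by CellTiter-Glo luminescence, medium being phenol-red-free DMEM plus 10% FBS; concentration-response parameters came from normalized, curve-fitted qHTS data.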
HT1080-NT tox: kills 2HG-producing HT-1080-NT fibrosarcoma cells; HT-1080-NT fibrosarcoma viability, CellTiter-Glo ATP luminescence, 48 h; Potency, µM (titrated, usually from 46.1 µM), for inactives: top-dose activity, negative = less viability, most hits filed as cytotoxic; 1.6% of 360,000 active; AID 686970;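 further: NT is the 2HG producing partner of a matched IDH1 knockdown line; potency means the concentration at half of the fitted maximal effect; 0% = DMSO-treated cells and -100% = media-only wells without cells; nearly all actives have a fitted effect of over 55% in size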
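Fibrosarcoma NT cells, 750 per well in 5% FBS RPMI, were exposed to compound for 48 hours. Viability: CellTiter-Glo luminescence.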
KB-3-1 cytotox: KB-3-1 parental cell cytotoxicity | KB-3-1 viability, CellTiter-Glo ATP luminescence, 72 h | Potency, µM (series often up to 46.1 µM), usual class: cytotoxic | 1.4% of 400,000 active; further: potency means the concentration at half of the fitted maximal effect; nearly all actives have a fitted effect of over 60% in size
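Cytotoxicity measured as CellTiter-Glo luminescence after 72 h at 37 C. Compound titrations were pinned onto drug-naive KB-3-1 parental adenocarcinoma cells grown in DMEM with 10% FBS, and normalized data fitted to concentration-response curves.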
IL1B secr inh: inflammasome signaling inhibition, IL-1 beta readout; THP-1 LPS/ATP IL-1B secretion, AlphaLISA, 16 h; hits give low values; AID 743279; activity change, % at 57.5 µM; 4.7% of 360,000 active; in the data active means activity change below about -50%; inconclusive means mostly about -30% to -49%
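THP-1 cells pretreated 1 hr with compounds (up to 57.5 uM final), then stimulated with LPS (250 ng/mL final) plus ATP (1.25 mM final); secreted IL-1B measured by AlphaLISA after 16 hr, decreased signal indicating inhibition.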
HT1080 IDH1KD tx: HT-1080 IDH1 knockdown cell toxicity (counter line); Potency, µM (top dose mostly 46.1 µM), without a hit: at the top dose activity, negative = toxicity, hits mostly cytotoxic; 2% of 360,000 active; HT-1080 IDH1 knockdown viability, ATP luminescence, 48 h;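 further: potency means the concentration at half of the fitted maximal effect; 0% = DMSO wells and -100% = cell-free medium wells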
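After a 2 h attachment period, IDH1KD HT-1080 cells took pin-transferred compound for 48 h at 37 °C; ATP-based luminescence after 10 min room-temperature reagent incubation reported viability.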
Starred values were filed as active, the others as inactive; i = inactive; ? = inconclusive; . = no result shown; [ ] = remark or other dose. Unless noted, the call rests on the fitted dose curve; in most records, active means well fitted curve in the direction sought with a large enough effect; inconclusive means small, poorly fitted or top-dose-only effect, or another doubt; inactive means no such curve, though single readings can be large; an effect the other way counts as inactive or inconclusive. Unless noted, on the % scale 0 is the no-effect control and ±100 the full control effect.

SMILES	KB-V1 MDR tox	HT1080-NT tox	KB-3-1 cytotox	IL1B secr inh	HT1080 IDH1KD tx
COc1ccc(C2/C=C\CN(C(=O)C3CC3)[C@H](Cc3ccccc3)C(=O)N2Cc2ccc(F)cc2)cc1 (stereo partly specified)	?	?	i	0	?
CCN(CC(=O)Nc1cccc(OC)c1)c1ncnc2sc(C)c(C)c12	2.3µM*	0%	?	-22	-4%
Cc1ccc(S(=O)(=O)N2CCC(C(=O)N3CCCC(C(F)(F)F)C3)CC2)cc1C (stereo unspecified)	i	0%	i	-10	0%
CCOC(=O)c1ccc(OCC(=O)c2ccc(O)cc2O)cc1	i	-7%	i	20	2%
c1ccc(COc2cccc(-c3cc4nc(NCCN5CCOCC5)ccn4n3)c2)cc1	i	15µM*	i	-19	?
O=C(NCCOc1ccccc1)c1cccc2c1C(=O)c1ccc(Cl)cc1S2(=O)=O	i	-19%	i	-81*	-1%
O=S(=O)(c1ccc(S(=O)(=O)N2CCC(O)CC2)cc1)N1CCCC1	i	11%	i	12	-1%
CCN(CCCNC(=O)c1nn(-c2ccc(OC)c(Cl)c2)c(=O)c2c1c1ccccc1n2C)c1cccc(C)c1	i	.	i	.	.
COc1cccc(N2CCN(c3c(C#N)c(C(F)(F)F)nn3C)CC2)c1	13µM*	-12%	i	-51*	-17%
N#Cc1ncc(-c2ccc3c(c2)OCCOCCOCCOCCO3)nc1C#N	i	11%	?	-103*	12%
CCc1ccc(-c2nc(CN3CCC(C(=O)NCc4ccco4)CC3)c(C)o2)cc1	9.2µM*	-2%	?	?	2%
C[C@]12c3[nH]c4cc(-c5ccco5)ccc4c3CCN1C(=O)[C@@H](CC(=O)NCCc1ccccn1)C[C@@H]2C(=O)N1CCCCC1	i	-5%	i	-108*	-10%
Cn1cc(C2NC(=O)c3ccccc3N2)c2ccccc21 (stereo unspecified)	1.5µM*	4.6µM*	1.2µM*	29	8.2µM*
CS(=O)(=O)N(Cc1ccc(C(=O)NCCSc2ccccn2)cc1)c1ccccc1	5.8µM*	-22%	i	38	-9%
C=CCNC(=O)c1ccsc1N	i	11%	i	38	-1%
COc1ccc(OC)c(C(=O)CSc2nnc(C3CC3)n2C2CC2)c1	i	4%	16µM*	-10	0%
Nc1nc(=O)n(C2CC(O)C(CO)O2)cc1Cl (stereo unspecified)	i	?	i	10	6%
O=C(CCSc1nnc(-c2ccncc2)o1)Nc1ccccc1Cl	i	-6%	i	-10	-1%
O=C(CN1CCN(c2ccc(Cl)cc2)CC1)Nc1ccc(F)c(F)c1	i	-7%	i	20	-5%
CCC(C(=O)NC(C)(C)C)n1c(-c2ccc3c(c2)OCO3)nc2ccccc21 (stereo unspecified)	?	10%	i	16	9%
Cc1cccc(OCC(=O)Nc2ccc3c(c2)nc(CCN2CCCCC2)n3C)c1	i	-5%	i	-50*	1%
Cc1ccc(C(NC(=O)C(C)C)c2cc([N+](=O)[O-])c3cccnc3c2O)cc1 (stereo unspecified)	?	?	?	21	15µM*
Cc1cc(C(=O)CN2C(=O)NC(C)(c3cc(F)ccc3F)C2=O)c(C)n1C1CC1 (stereo unspecified)	i	-3%	i	-23	-1%
Cc1cc(C)n(-c2nnc(C)n2/N=C/c2ccco2)n1	i	-3%	i	-8	3%
COc1ccccc1/C=C/CN1CCCC(CO)(Cc2cccc(Cl)c2)C1 (stereo unspecified)	i	26µM*	i	-70*	16µM*
SMILES	KB-V1 MDR tox	HT1080-NT tox	KB-3-1 cytotox	IL1B secr inh	HT1080 IDH1KD tx
CCc1ccc2c(CN3CCN(Cc4ccccc4)CC3)cc(=O)oc2c1	i	-10%	i	-61*	-18%
CCOc1ccc(CCN2C(=O)C(=O)N([C@@H](Cc3ccccc3)CN3CCC[C@H]3CN3C(=O)C(=O)NC[C@@H]3Cc3ccccc3)C[C@@H]2CC(C)C)cc1	i	-7%	?	-79*	1%
CNc1cncc(-c2ccc(F)cc2F)n1	i	1%	i	?	-1%
Cn1c(=O)c([N+](=O)[O-])c(Cl)c2ccccc21	i	5.8µM*	?	-101*	5.8µM*
CCOc1ccc(CN2CCN(S(=O)(=O)c3ccc(NC(C)=O)cc3)CC2)cc1	?	-11%	?	-17	-30%
CC(CNC(=O)c1ccc2nc(Cc3ccccc3)oc2c1)c1ccccc1 (stereo unspecified)	i	.	?	.	.
CSCCC(NC(=O)COc1ccccc1)C(=O)NCCOc1ccccc1 (stereo unspecified)	?	17%	i	-4	0%
Cc1ccc2cccc(OCCCOc3ccccc3F)c2n1	i	-5%	i	-56*	-7%
Cn1c(-c2c(N)n(C3CCCC3)c3nc4ccccc4nc23)nc2ccccc21	21µM*	?	16µM*	-6	?
CN(C)CCC=C1c2ccccc2C=Cc2ccccc21	?	?	i	?	?
CCOC(=O)c1ccc(Nc2c(CC)c(C)nc3ncnn23)cc1	23µM*	1%	i	0	-3%
CCOC(=O)CCCc1ccc(/C(C)=N/NC(=S)NC)cc1	i	6%	i	0	7%
CC1CCc2c(c3ccccc3n2C(=O)CCl)C1 (stereo unspecified)	?	-18%	?	-60*	-12%
C=CCn1c(SCC(=O)c2cccs2)nc2sc(C)cc2c1=O	7.3µM*	-18%	i	-23	?
FC(F)C(F)(F)Oc1cccc(Nc2nccn3c(-c4ccc5ccccc5c4)cnc23)c1	10µM*	-20%	?	32	?
CCOC(=O)c1c(Nc2cc(C)cc(C)c2)nnc(-c2ccccc2)c1-c1ccccc1	i	.	i	.	.
CNc1nc(Nc2ccc(C(=O)OC)cc2)c2sccc2n1	i	-11%	i	27	?
CCOc1ccc(CN2CCC(C(=O)Nc3cccc(-c4ccn[nH]4)c3)CC2)cc1Cl	?	18µM*	i	-76*	?
Cc1ccc(CN2CCC(CNc3ncnc4onc(-c5ccc(F)cc5)c34)CC2)cc1	i	.	?	.	.
COc1ccc(NC(=O)NC23CC4(C)CC(C)(CC(C)(C4)C2)C3)cc1OC	i	-1%	?	0	-3%
NC(N)=NN=C1c2ccccc2-c2ccccc21	i	-18%	i	-64*	-14%
CC(C)Cn1nc(NC(=O)C(C)(C)C)c2cc3ccccc3nc21	i	-4%	i	86	-10%
